A number with no mark means an inactive call.
Each molecule was assayed on Plasmodium falciparum NF54-HGL (transmission to Anopheles stephensi) (assay: percentage of barcode signal found in uninfected mosquitoes (transmission-blocking activity); higher = stronger blocking of transmission to mosquito, active = 80 or more). Conditions: 20 µM; gametocyte preincubation time 24 h; readout time post-feed 8 days.
Method: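 The mixture was fed to Anopheles stephensi in 96-well plates as blood meals tagged with DNA-barcoded Asaia bacteria. Eight days later, mosquitoes were classed infected or uninfected by luminescence (mean + 5 SD of unfed controls). Barcodes were quantified by Luminex MagPlex-TAG in the pooled uninfected and infected Asaia cultures, background-corrected, and the score is % of barcode signal in uninfected mosquitoes = 100*Iu/(Iu+Ii).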

Row | Compound | percentage of barcode signal found in uninfected mosquitoes
1 | CC1=Nc2ccc(Cl)cc2C(c2ccccc2)N1CCNC(=O)CN(C)C (stereo not given) | 71.2%
2 | COc1ccc(C(=N)N)cc1-c1cn(-c2ccc(C(=N)N)cc2)nn1 | 2.56%
3 | COc1cccc(CC(=O)N2CCC(n3c(C)nc4ccc(F)cc43)CC2)c1 | 31.2%
4 | CC1CCCN(C(=O)C(C)Nc2cc(Cl)ccc2N2CCOCC2)C1 (stereo not given) | 15.9%
5 | FC(F)(F)c1ccc(N(c2cccnc2)C2CCN(c3ccc(C(F)(F)F)cn3)CC2)cc1 | 27.4%
6 | CC(C)(C)C(=O)N(CCCCCCN1C[C@H](O)[C@@H](O)[C@H](O)[C@H]1CO)C1CCCCCC1 | 17%
7 | COc1ccc(CN2CCOc3ccc(C(C)(O)CN(C)C)cc3C2)cc1C (stereo not given) | 36.4%
8 | CN1CCN(S(=O)(=O)c2ccc(-c3ccc4c(Nc5ncc(Cl)cn5)ccnc4c3)cc2)CC1 | 50.8%
9 | Nc1nc2ccc(-c3cncc(Oc4ccc(F)cc4)c3)cc2[nH]1 | 99.4% (active)
10 | CN1CCCN(C(c2ccccc2)c2ccc(Cl)cc2)CC1 (stereo not given) | 25.1%

Reference: the supplement of paper PMC8726507
